Data from PubChem BioAssay (Tox21).
Inconclusive results are not listed. Activity calls are given as the source filed them. Unless noted, calls follow the shape of the dose curve; as a rule, active = well fitted curve in the direction sought with a large enough effect in the repeat runs; inconclusive = weak or mixed curves; inactive = no such curve, though single readings can be large; an effect the other way counts as inactive or inconclusive. Non-standard residues stand in square brackets, D forms with d. Residues, ends and D or L forms follow the SMILES beside them. *: point of attachment. Sta = CC(C)C[C@H](N)[C@@H](O)CC(=O)O; Isovaleryl = CC(C)CC(=O)*

Columns and labels:
[1] = qHTS assay to identify small molecule agonists of the sonic hedgehog signaling (Shh) pathway - cell viability counter screen (AID 1259366); also: nearly all actives have a fitted effect of over 50% in size
How it was run: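 NIH/3T3-derived 3T3 Gli1-Luc cells (stable Gli1-responsive firefly luciferase reporter) were seeded, rested 4 hr at 37 C/5% CO2, then exposed to compounds in DMSO for 24 hr; viability was read by CellTiter-Fluor fluorescence in the same wells.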

[2] = qHTS assay to identify small molecule antagonists of the sonic hedgehog signaling (Shh) pathway - cell viability counter screen (AID 1259367); also: nearly all actives have a fitted effect of over 55% in size
How it was run: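 CellTiter-Fluor signal in conditioned medium-stimulated 3T3 Gli1-Luc cells, 23 hr compound exposure, 37C.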

[3] = qHTS assay to identify small molecule agonists of the sonic hedgehog signaling (Shh) pathway (AID 1259368; calls by dose curve; also: series mostly up to about 92 µM; nearly all actives have a fitted effect of over 15% in size)
How it was run: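 Hedgehog pathway agonism scored by increased firefly luciferase luminescence in 3T3Gli1-Luc cells treated 24 hr at 37 C; detection used a 30 min room-temperature reagent incubation.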

[4] = qHTS assay to identify small molecule antagonists of the sonic hedgehog signaling (Shh) pathway (AID 1259369; calls by dose curve; also: nearly all actives have a fitted effect of over 45% in size)
How it was run: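 NIH/3T3 stable Gli1-Luc clone, 2,000 cells/well, 4hr settle; cpd + conditioned medium 24hr; Luc reagent 30min RT; luminescence.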

[5] = qHTS assay to identify small molecule agonists of the androgen receptor (AR) signaling pathway in the presence of an antagonist - cell viability counter screen (AID 1259379);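 also: MDA-kb2 human breast cancer cells carrying an MMTV luciferase reporter; series mostly up to about 92 µM; nearly all actives have a fitted effect of over 25% in size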
How it was run: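 MDA-kb2 viability measured by CellTiter-Fluor fluorescence in the same wells as the luciferase signal; nilutamide 3.0uM final; 15-point compound titration; 16 hr at 37C.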

[6] = qHTS assay to identify small molecule agonists of the estrogen receptor beta (ER-beta) signaling pathway - cell viability counter screen (AID 1259380); also: nearly all actives have a fitted effect of over 30% in size
How it was run: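 Measured: luminescence from CellTiter-Glo after 30 min at room temperature, added to wells already read for the LiveBLAzer FRET reporter (2 hr substrate); ER-beta-UAS-bla HEK293T cells had 16 hr compound treatment at 37C, 5% CO2.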

[7] = target: Androgen receptor (Homo sapiens) (UniProt P10275); test: qHTS assay to identify small molecule agonists of the androgen receptor (AR) signaling pathway in the presence of an antagonist (AID 1259381; calls by dose curve; also: nearly all actives have a fitted effect of over 15% in size)
How it was run: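 Luminescent ONE-Glo read, 30min at room temperature, follows 16hr compound exposure (15 concentrations) of MDA-kb2 cells at 37C, 0% CO2, with nilutamide added at 3.0uM final.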

[8] = qHTS assay to identify small molecule antagonists of the estrogen receptor beta (ER-beta) signaling pathway - cell viability counter screen (AID 1259382); also: series mostly up to about 92 µM; nearly all actives have a fitted effect of over 55% in size
How it was run: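 Readout: luminescence, CellTiter-Glo, same wells as bla assay. System: ER-beta-UAS-bla GripTite HEK293T, 2% charcoal-stripped FBS. Exposure: compounds plus 1nM 17-beta-estradiol, 16 hr, 37C.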

[9] = target: Estrogen receptor beta (Homo sapiens) (UniProt Q92731); test: qHTS assay to identify small molecule agonists of the estrogen receptor beta (ER-beta) signaling pathway (AID 1259377; active = well fitted activation curve with a large enough effect in the signal ratio in the repeat runs, not every such curve was filed as active; the % refers to the signal ratio)
How it was run: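 ER-beta-UAS-bla HEK293T (GripTite) cells carrying a UAS-driven beta-lactamase reporter, in medium with 2% charcoal-stripped FBS, were exposed to compounds for 16 hr at 37C; LiveBLAzer B/G FRET substrate was then added and fluorescence read after 2 hours at room temperature.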

[10] = target: Estrogen receptor beta (Homo sapiens) (UniProt Q92731); test: qHTS assay to identify small molecule antagonists of the estrogen receptor beta (ER-beta) signaling pathway (AID 1259378; active = well fitted inhibition curve with a large enough effect in the signal ratio in the repeat runs, not every such curve was filed as active; the % refers to the signal ratio)
How it was run: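 Antagonist mode: compounds added to beta-lactamase reporter HEK293T ER-beta-UAS cells stimulated with E2 (1nM final), 16 hr at 37C. LiveBLAzer B/G FRET substrate, 2 hours room temperature, fluorescence read-out.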
% is scaled to controls: 0 for no effect and ±100 for the full control effect.

Sequence of Androgen receptor (Homo sapiens) (P10275 whole entry, looked up): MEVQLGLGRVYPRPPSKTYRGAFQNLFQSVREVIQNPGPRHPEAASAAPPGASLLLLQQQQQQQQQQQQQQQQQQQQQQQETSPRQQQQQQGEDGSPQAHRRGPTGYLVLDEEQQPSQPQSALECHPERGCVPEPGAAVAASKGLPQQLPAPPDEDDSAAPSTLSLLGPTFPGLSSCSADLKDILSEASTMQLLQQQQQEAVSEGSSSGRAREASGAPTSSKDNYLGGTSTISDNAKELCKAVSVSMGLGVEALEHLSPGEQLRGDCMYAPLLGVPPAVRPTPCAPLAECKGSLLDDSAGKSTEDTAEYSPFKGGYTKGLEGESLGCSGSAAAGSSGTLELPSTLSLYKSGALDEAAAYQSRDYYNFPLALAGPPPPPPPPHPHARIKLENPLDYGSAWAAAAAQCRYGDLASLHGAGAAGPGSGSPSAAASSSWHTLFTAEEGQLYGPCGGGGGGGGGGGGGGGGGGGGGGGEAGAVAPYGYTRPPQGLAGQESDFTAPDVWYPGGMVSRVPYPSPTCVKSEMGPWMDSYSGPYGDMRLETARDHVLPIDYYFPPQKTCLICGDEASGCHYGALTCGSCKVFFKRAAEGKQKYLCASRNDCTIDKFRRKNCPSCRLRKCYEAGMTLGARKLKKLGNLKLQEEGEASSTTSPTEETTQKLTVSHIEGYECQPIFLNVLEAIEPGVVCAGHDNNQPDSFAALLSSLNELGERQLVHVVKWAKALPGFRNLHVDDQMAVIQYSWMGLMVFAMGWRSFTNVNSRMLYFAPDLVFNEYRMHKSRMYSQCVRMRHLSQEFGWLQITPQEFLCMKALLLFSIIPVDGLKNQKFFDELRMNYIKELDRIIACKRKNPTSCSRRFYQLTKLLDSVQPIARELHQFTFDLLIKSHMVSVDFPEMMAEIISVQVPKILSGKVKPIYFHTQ
Sequence of Estrogen receptor beta (Homo sapiens) (Q92731 whole entry, looked up): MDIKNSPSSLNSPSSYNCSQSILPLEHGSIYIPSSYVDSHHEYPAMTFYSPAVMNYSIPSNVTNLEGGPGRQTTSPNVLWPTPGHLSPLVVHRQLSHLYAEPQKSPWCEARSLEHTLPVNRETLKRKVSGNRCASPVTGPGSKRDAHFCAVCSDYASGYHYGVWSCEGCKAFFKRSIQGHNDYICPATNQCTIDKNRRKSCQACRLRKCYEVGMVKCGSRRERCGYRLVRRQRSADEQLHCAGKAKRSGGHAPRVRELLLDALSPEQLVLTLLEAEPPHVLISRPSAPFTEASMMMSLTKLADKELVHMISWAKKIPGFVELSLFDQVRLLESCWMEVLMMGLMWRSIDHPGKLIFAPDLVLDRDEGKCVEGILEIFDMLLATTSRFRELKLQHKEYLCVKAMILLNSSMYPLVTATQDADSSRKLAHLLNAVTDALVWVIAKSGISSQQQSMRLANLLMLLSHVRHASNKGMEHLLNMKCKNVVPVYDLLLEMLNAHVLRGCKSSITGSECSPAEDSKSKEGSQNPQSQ

COC(=O)c1ccc(NC(C)=O)cc1OC
inactive: outcome [1] | outcome [2] | outcome [3] | Potency [4] | outcome [5] | Potency [6] | outcome [7] | outcome [8]

N=C(N)S(=O)O
inactive: outcome [1] | outcome [2] | outcome [3] | Potency [4] | outcome [5] | Potency [6] | outcome [8]

NC(=O)CC[C@@H](N)C(=O)O
inactive: outcome [1] | outcome [2] | outcome [3] | Potency [4] | outcome [5] | Potency [6] | outcome [8]

Nc1cc(S(=O)(=O)O)ccc1O
inactive: outcome [1] | outcome [2] | outcome [3] | Potency [4] | outcome [5] | Potency [6] | outcome [7] | outcome [8]

CCCCNCC
inactive: outcome [1] | outcome [2] | outcome [3] | Potency [4] | outcome [5] | Potency [6] | outcome [8]

CC(=O)OC/C=C(/C)CCC=C(C)C
inactive: outcome [1] | outcome [2] | outcome [3] | Potency [4] | outcome [5] | Potency [6] | outcome [8]

Cc1ccc(O)c(C(=O)c2ccccc2)c1
inactive: outcome [1] | outcome [2] | outcome [3] | Potency [4] | outcome [5] | Potency [6] | outcome [7] | outcome [8]

CC(C)(O)c1ccc(C(C)(C)O)cc1
inactive: outcome [1] | outcome [2] | outcome [3] | Potency [4] | outcome [5] | Potency [6] | outcome [8]

COC(=O)C(c1ccccc1Cl)N1CCc2sccc2C1 (stereo not drawn)
inactive: outcome [1] | outcome [2] | outcome [3] | Potency [4] | outcome [5] | Potency [6] | outcome [8]

CC(=O)Oc1ccc(C(C)=O)cc1
inactive: outcome [1] | outcome [2] | outcome [3] | Potency [4] | outcome [5] | Potency [6] | outcome [8]

COC(=O)N/N=C/c1c[n+]([O-])c2ccccc2[n+]1[O-]
inactive: outcome [1] | outcome [2] | outcome [3] | Potency [4] | outcome [5] | Potency [6] | outcome [8]

O=Cc1ccc(C(=O)O)cc1
inactive: outcome [1] | outcome [2] | outcome [3] | Potency [4] | outcome [5] | Potency [6] | outcome [8]

CCCC[O][Al]([O]CCCC)[O]CCCC
inactive: outcome [1] | outcome [2] | outcome [3] | Potency [4] | outcome [5] | Potency [6] | outcome [8]

CC(C)(C)OC(=O)c1ccccc1C(=O)O
inactive: outcome [1] | outcome [2] | outcome [3] | Potency [4] | outcome [5] | Potency [6] | outcome [8]

CCCc1ccc(O)c(OC)c1
inactive: outcome [1] | outcome [2] | outcome [3] | Potency [4] | outcome [5] | Potency [6] | outcome [8]

CC(C)(O)CCCC1=CCC(C=O)CC1 (stereo not drawn)
inactive: outcome [1] | outcome [2] | outcome [3] | Potency [4] | outcome [5] | Potency [6] | outcome [8]

CC(=O)Nc1ccc(S(=O)(=O)Nc2cc(C)on2)cc1
inactive: outcome [1] | outcome [2] | outcome [3] | Potency [4] | outcome [5] | Potency [6] | outcome [8]

Cc1ccc(OC(=O)CC(C)C)cc1
inactive: outcome [1] | outcome [2] | outcome [3] | Potency [4] | outcome [5] | Potency [6] | outcome [8]

CC(=O)Nc1ccc(OCCOCCOc2ccc(NC(C)=O)cc2)cc1
inactive: outcome [1] | outcome [2] | outcome [3] | Potency [4] | outcome [5] | Potency [6] | outcome [8]

C[C@@H]1CC[C@@]2(OC1)O[C@H]1C[C@H]3[C@@H]4CC[C@H]5C[C@@H](O)CC[C@]5(C)[C@H]4CC(=O)[C@]3(C)[C@H]1[C@@H]2C
inactive: viability change, negative = cytotoxic [1] -4.38% [at 8.39 µM] | viability change, negative = cytotoxic [2] 0.938% [at 8.39 µM] | activity change [3] -0.0264% [at 8.39 µM] | activity change, negative = inhibition [4] 0.87% [at 8.39 µM] | activity change, negative = cytotoxicity [5] 0.258% [at 8.39 µM] | activity change, negative = cytotoxicity [6] 3.8% [at 8.39 µM] | activity change, negative = cytotoxicity [8] 3.19% [at 8.39 µM]

Cc1ccccc1C#N
inactive: outcome [1] | outcome [2] | outcome [3] | Potency [4] | outcome [5] | Potency [6] | outcome [8]

O=C1CCCc2c(O)cccc21
inactive: outcome [1] | outcome [2] | outcome [3] | Potency [4] | outcome [5] | Potency [6] | outcome [7] | outcome [8]

COc1cc(NS(=O)(=O)c2ccc(N)cc2)ncn1
inactive: outcome [1] | outcome [2] | outcome [3] | Potency [4] | outcome [5] | Potency [6] | outcome [8]

CCN(CC)CC
inactive: outcome [1] | outcome [2] | outcome [3] | Potency [4] | outcome [5] | Potency [6] | outcome [8]

O=C(CCBr)N1CCN(C(=O)CCBr)CC1
inactive: outcome [1] | outcome [2] | outcome [3] | Potency [4] | outcome [5] | Potency [6] | outcome [8]

Cc1ccc(Br)cc1
inactive: outcome [1] | outcome [2] | outcome [3] | Potency [4] | outcome [5] | Potency [6] | outcome [8]

N=C(N)N1CCc2ccccc2C1
inactive: viability change, negative = cytotoxic [1] 2.39% [at 8.39 µM] | viability change, negative = cytotoxic [2] 3.14% [at 8.39 µM] | activity change [3] 0.863% [at 8.39 µM] | activity change, negative = inhibition [4] 18.9% [at 8.39 µM] | activity change, negative = cytotoxicity [5] 0.84% [at 8.39 µM] | activity change, negative = cytotoxicity [6] 1.92% [at 8.39 µM] | activity change, negative = cytotoxicity [8] 8.18% [at 8.39 µM]

CCCCCCCOC(C)=O
inactive: outcome [1] | outcome [2] | outcome [3] | Potency [4] | outcome [5] | Potency [6] | outcome [8]

CSC(=O)c1cccc2nnsc12
inactive: outcome [1] | outcome [2] | outcome [3] | Potency [4] | outcome [5] | Potency [6] | outcome [7] | outcome [8]

CC(C)CC(=O)N[C@H](C(=O)N[C@H](C(=O)N[C@@H](CC(C)C)[C@@H](O)CC(=O)N[C@@H](C)C(=O)N[C@@H](CC(C)C)[C@@H](O)CC(=O)O)C(C)C)C(C)C (Isovaleryl-VV[Sta]A[Sta]-OH)
inactive: outcome [1] | outcome [2] | outcome [3] | Potency [4] | outcome [5] | Potency [6] | outcome [8]

CCCCCCCCCCCCCCCC/C=C/C1CC(=O)OC1=O (stereo not drawn)
inactive: outcome [1] | outcome [2] | outcome [3] | Potency [9] | outcome [10] | outcome [5] | Potency [6] | outcome [8]
